Test results published in PubChem BioAssay.
Activity calls are given as the source filed them.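 How the source made its calls, unless noted: active means mean inhibition above 46.5%, the solvent-only control mean plus 3 SD; inactive means the rest.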

Key:
[1] = biological target: Nuclear receptor coactivator 3 (Homo sapiens) (UniProt Q9Y6Q9); experiment: NCOA3 GAL4-fusion reporter inhibition – cell-based, luminescence, quadruplicate, confirmation (AID 588792;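 active means mean inhibition over 43.08%, the solvent-only control mean plus 3 SD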;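 further: 0% = DMSO treated cells and 100% = gossypol at 36 µM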); settings: HEK293 GAL4-SRC3 luciferase reporter, at 3.6 µM, active compounds read high
[2] = system: transactivating tegument protein VP16 (Human herpesvirus 1), Gal4-VP16 luciferase reporter; experiment: repression of VP16-driven luciferase reporter – cell-based, luminescence, high throughput, counter-screen for SRC3 inhibitor project (AID 588794; in the data active means inhibition above about 30%); settings: mammalian cells, at 3.6 µM, active compounds read high
[3] = biological target: Nuclear receptor coactivator 1 (Homo sapiens) (UniProt Q15788); experiment: NCOA1 GAL4-fusion reporter inhibition – cell-based, luminescence, quadruplicate, confirmation (AID 588820;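 active means mean inhibition above 46.68%, the untreated control wells mean plus 3 SD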;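 further: 0% = DMSO wells and 100% = gossypol 36 µM treated wells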); settings: HEK293 GAL4-SRC1 luciferase reporter, at 3.6 µM, active compounds read high
[4] = repression of VP16-driven luciferase reporter – cell-based, luminescence, high throughput, counter-screen for SRC1 inhibitor project (AID 588824; in the data active means inhibition above about 25%); settings: cell-based VP16 transactivation luciferase luminescence; at 3.6 µM; active compounds read high
[5] = StAR promoter reporter inhibitors, counter-screen for LRH-1 inverse agonist project, cell-based, luminescence, high throughput (AID 651611; in the data active means inhibition above about 28%); settings: StAR promoter luciferase reporter counterscreen, at 3.6 µM, active compounds read high
[6] = biological target: Nuclear receptor subfamily 5 group A member 2 (Homo sapiens) (UniProt O00482); experiment: NR5A2 activity suppression in reporter cells – cell-based, luminescence, confirmation (AID 651613; in the data active means inhibition above about 42%;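 further: HEK293T cells co-transfected with LRH-1 and StAR promoter luciferase reporter; 0% = vehicle wells and 100% = parental cells lacking receptor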); settings: cell-based LRH-1 luciferase reporter, inverse agonism; at 3.6 µM; active compounds read high
[7] = biological target: Steroidogenic factor 1 (Homo sapiens) (UniProt Q13285); experiment: inverse agonism at SF1 nuclear receptor – cell-based, luminescence, high throughput, counter-screen for LRH-1 inverse agonist project (AID 651614; in the data active means inhibition above about 44%;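 further: cells cotransfected with StAR promoter reporter and SF1 expression vector; 0% = vehicle on cells with receptor and 100% = vehicle on cells lacking receptor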); settings: cell-based SF1 luciferase reporter, at 3.6 µM, active compounds read high
[8] = compounds suppressing VP16-driven luciferase signal – cell-based, luminescence, high throughput, counter-screen for LRH-1 inverse agonist project (AID 651615; in the data active means inhibition above about 33%); settings: Gal4-VP16 luciferase reporter cells, at 3.6 µM, active compounds read high
[9] = system: transactivating tegument protein VP16 (Human herpesvirus 1); experiment: compounds suppressing VP16-driven luciferase signal – cell-based, luminescence, single concentration, counter-screen for SRC2 inhibitor project (AID 652007; in the data active means inhibition above about 36%); settings: cell-based VP16 transactivation luciferase reporter, at 8.9 µM, active compounds read high
[10] = biological target: Nuclear receptor coactivator 2 (Homo sapiens) (UniProt Q15596); experiment: inhibition of GAL4-SRC2 driven luciferase expression – cell-based, luminescence, HEK293, triplicate, confirmation (AID 652008); settings: HEK293 GAL4-SRC2 luciferase reporter, at 8.9 µM, active compounds read high;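 further: 0% = DMSO-treated cells and 100% = Gossypol at 36 µM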
Sequence of Nuclear receptor coactivator 2 (Homo sapiens) (Q15596 whole entry, looked up, the tested form may be a part): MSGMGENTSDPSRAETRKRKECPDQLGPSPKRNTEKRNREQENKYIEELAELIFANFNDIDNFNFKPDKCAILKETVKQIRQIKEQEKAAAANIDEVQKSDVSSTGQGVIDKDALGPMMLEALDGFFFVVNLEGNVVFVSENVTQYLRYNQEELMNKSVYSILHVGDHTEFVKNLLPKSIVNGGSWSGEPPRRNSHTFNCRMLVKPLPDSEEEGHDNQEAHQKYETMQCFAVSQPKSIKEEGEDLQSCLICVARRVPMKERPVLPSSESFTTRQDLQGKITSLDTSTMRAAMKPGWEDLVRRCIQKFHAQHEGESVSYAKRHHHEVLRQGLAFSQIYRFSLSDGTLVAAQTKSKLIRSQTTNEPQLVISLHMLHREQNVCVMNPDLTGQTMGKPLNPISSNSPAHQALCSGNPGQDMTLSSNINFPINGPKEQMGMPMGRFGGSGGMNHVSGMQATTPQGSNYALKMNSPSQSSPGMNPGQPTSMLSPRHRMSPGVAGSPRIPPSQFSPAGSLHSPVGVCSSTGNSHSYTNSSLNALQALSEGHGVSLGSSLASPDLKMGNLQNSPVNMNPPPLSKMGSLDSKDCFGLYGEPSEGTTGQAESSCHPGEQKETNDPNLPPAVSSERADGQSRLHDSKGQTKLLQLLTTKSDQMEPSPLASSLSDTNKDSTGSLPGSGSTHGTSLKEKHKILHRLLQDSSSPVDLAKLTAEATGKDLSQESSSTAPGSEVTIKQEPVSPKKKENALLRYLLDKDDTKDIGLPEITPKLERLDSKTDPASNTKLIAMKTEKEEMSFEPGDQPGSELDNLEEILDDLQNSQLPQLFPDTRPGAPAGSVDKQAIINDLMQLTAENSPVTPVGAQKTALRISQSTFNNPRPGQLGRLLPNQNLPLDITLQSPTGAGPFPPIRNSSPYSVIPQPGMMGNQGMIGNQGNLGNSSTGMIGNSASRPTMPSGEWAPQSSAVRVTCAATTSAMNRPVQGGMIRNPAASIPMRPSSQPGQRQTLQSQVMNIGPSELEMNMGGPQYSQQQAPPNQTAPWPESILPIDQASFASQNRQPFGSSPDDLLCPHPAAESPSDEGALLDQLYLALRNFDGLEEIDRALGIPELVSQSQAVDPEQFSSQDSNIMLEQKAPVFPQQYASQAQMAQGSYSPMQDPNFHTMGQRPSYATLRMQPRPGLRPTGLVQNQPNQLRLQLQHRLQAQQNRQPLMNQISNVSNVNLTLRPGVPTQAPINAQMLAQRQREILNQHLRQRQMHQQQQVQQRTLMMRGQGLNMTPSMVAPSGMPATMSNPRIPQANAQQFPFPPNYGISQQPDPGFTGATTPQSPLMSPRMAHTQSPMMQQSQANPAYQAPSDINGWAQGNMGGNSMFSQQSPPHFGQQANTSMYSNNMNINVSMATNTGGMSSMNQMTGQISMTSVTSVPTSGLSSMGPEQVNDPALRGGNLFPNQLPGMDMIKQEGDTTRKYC

Sequence of Nuclear receptor coactivator 3 (Homo sapiens) (Q9Y6Q9 whole entry, looked up, the tested form may be a part): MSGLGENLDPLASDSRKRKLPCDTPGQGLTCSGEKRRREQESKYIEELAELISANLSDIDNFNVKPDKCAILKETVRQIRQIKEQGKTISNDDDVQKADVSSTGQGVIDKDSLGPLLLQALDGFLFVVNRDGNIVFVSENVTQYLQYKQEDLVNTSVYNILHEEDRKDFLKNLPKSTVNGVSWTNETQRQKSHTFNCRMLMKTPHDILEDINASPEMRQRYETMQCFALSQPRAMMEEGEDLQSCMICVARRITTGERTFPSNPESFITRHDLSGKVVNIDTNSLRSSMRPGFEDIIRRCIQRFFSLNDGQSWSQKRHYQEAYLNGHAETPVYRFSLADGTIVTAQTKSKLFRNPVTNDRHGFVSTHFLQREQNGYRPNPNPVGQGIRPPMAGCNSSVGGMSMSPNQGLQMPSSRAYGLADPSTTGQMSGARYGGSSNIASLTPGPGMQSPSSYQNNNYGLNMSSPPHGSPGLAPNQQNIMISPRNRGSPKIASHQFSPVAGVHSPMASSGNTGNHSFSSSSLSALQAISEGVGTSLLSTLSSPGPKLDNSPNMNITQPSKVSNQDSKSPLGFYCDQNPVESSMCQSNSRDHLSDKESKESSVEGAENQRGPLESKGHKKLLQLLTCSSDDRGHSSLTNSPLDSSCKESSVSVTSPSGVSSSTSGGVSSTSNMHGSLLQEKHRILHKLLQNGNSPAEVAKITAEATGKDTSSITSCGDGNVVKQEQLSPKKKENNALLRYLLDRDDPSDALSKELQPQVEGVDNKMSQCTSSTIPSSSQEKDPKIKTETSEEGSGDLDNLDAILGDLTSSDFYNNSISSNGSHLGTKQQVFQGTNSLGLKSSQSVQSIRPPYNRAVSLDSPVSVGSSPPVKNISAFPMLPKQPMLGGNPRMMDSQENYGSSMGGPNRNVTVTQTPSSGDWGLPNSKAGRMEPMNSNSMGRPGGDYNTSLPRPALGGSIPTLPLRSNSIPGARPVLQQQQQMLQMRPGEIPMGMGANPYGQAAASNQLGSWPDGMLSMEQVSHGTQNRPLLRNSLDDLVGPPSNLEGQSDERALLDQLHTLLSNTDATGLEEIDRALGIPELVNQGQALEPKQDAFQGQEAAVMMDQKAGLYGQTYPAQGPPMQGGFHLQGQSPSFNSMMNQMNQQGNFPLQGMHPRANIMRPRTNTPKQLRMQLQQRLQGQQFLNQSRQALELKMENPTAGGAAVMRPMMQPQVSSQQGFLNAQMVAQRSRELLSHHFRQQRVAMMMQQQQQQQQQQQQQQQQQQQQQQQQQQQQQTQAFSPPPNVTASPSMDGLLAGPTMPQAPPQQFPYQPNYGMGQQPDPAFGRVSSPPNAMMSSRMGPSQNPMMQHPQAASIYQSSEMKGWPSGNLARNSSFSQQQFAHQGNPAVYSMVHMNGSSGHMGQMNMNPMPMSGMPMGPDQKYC
Sequence of Steroidogenic factor 1 (Homo sapiens) (Q13285 whole entry, looked up, the tested form may be a part): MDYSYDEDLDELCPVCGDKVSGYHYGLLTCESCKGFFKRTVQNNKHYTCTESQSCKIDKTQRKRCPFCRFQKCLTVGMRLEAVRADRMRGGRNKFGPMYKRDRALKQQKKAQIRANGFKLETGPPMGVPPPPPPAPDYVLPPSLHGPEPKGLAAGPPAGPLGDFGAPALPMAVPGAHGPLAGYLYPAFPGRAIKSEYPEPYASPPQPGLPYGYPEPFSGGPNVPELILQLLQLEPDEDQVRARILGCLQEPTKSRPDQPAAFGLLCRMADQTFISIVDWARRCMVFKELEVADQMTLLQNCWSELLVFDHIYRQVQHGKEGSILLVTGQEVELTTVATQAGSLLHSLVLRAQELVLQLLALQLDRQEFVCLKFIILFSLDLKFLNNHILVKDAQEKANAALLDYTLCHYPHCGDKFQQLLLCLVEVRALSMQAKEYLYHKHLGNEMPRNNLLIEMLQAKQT
Sequence of Nuclear receptor subfamily 5 group A member 2 (Homo sapiens) (O00482 whole entry, looked up): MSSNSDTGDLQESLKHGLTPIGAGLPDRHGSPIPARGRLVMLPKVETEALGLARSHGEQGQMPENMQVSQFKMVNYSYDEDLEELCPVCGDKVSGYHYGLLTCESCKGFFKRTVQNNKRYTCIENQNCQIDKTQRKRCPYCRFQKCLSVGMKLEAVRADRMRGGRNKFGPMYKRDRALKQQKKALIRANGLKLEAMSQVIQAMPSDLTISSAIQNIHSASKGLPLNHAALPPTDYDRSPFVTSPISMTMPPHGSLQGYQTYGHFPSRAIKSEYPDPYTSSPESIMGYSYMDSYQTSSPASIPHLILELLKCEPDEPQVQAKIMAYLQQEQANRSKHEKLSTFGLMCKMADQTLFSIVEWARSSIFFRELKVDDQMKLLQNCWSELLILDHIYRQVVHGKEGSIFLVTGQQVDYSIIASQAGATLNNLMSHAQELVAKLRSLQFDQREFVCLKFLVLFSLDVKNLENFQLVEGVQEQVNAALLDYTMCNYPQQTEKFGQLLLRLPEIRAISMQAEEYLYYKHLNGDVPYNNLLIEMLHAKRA

| Structure (SMILES) | inhibition [1] | inhibition [2] | inhibition [3] | inhibition [4] | inhibition [5] | inhibition [6] | inhibition [7] | inhibition [8] | inhibition [9] | inhibition [10] |
| --- | --- | --- | --- | --- | --- | --- | --- | --- | --- | --- |
| CCn1c(C)cc(C(=O)CN2C(=O)c3ccccc3S2(=O)=O)c1C | 30.1% (inactive) | 31.5% (active) | -18.2% (inactive) | 25% (inactive) | 33.4% (active) | -16.2% (inactive) | 28.1% (inactive) | 11% (inactive) | 46.9% (active) | 59.8% (active) |
| COc1cccc(-c2nnc3n2N=C(C(C)(C)C)CS3)c1 | 89.1% (active) | 64.5% (active) | 72.3% (active) | 71.4% (active) | 56.7% (active) | 64.9% (active) | 60.9% (active) | 75.4% (active) | 26.6% (inactive) | 73.7% (active) |
| CCCn1c(C)cc(C(=O)CN2C(=O)c3ccccc3S2(=O)=O)c1C | 70.8% (active) | 60.4% (active) | 45.7% (inactive) | 55% (active) | 67% (active) | 36% (inactive) | 62.4% (active) | 51.2% (active) | 62.8% (active) | 80.5% (active) |
| CCC(C)(C)c1ccc(Oc2ccc(N)cc2)cc1 | 64.5% (active) | 52.2% (active) | 51.2% (active) | 48% (active) | 57.4% (active) | 87.3% (active) | 72.8% (active) | 63.9% (active) | 90.3% (active) | 95.4% (active) |
| S=C(Nc1ccccc1)Nc1ccc(OCc2ccc(Cl)cc2Cl)cc1 | 46.7% (active) | 25.4% (inactive) | 43.6% (inactive) | 24.4% (inactive) | 63.4% (active) | 72.3% (active) | 59.5% (active) | 39.4% (active) | 83.7% (active) | 93.9% (active) |
